Some test systems named below: SR leukemia; RPMI-8226 leukemia; OVCAR-8 ovarian; OVCAR-5 ovarian; OVCAR-4 ovarian; SK-OV-3 ovarian; IGROV1 ovarian; HS 578T breast; NCI/ADR-RES ovarian; T-47D breast; BT-549 breast; MDA-MB-435 melanoma; SW-620 colon; MCF7 breast; HCT-116 colon; HCC-2998 colon; KM12 colon.
Test in all cases: NCI-60 one-dose screen, 48 h (100 = growth as untreated, 0 = no growth, -100 = all killed)
What all share (conditions): 10 µM unless noted

Compounds without any hit were thinned out: in the full panel of roughly 83,000, 20% have a hit.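 Step 1: grow cells in 96-well plates. Step 2: add test compound at a single concentration. Step 3: incubate 48 h. Step 4: record percent growth.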 Values without a mark were called inactive. Activity calls are given as the source filed them. Rule for the calls: active = growth percent below 10; inactive = the rest.

Regarding `CC1CCN(S(=O)(=O)c2ncsc2-c2ccccc2)CC1`, the growth was 55.7% in the test with SR leukemia; 25.5% with RPMI-8226 leukemia; 101% in the test on OVCAR-8 ovarian; 94.8% in the test with OVCAR-5 ovarian; 88.5% in the test with OVCAR-4 ovarian; 95% with SK-OV-3 ovarian. Further, the growth with IGROV1 ovarian is 94.2%; in the test with HS 578T breast, 40.3%; with NCI/ADR-RES ovarian, 90%; in the test with T-47D breast, 90.7%; in the test on BT-549 breast it was 73.5%; in the test with MDA-MB-435 melanoma, 95.5%. The growth was 100% in the test on SW-620 colon; 72.3% with MCF7 breast; 87.5% in the test with HCT-116 colon; 97.4% with HCC-2998 colon; 94.8% with KM12 colon.

Turning to `C(=C(\C1=NCCN1)n1cnc2ccccc21)/c1ccc2ccccc2c1`, the growth was 42.5% in the test with SR leukemia; 67.1% in the test on RPMI-8226 leukemia; 88.5% in the test with OVCAR-8 ovarian; 79.4% with OVCAR-5 ovarian; 72.6% with OVCAR-4 ovarian; 66% in the test with SK-OV-3 ovarian. Further, the growth in the test with IGROV1 ovarian is 81.2%; in the test with HS 578T breast, 57.6%; in the test with NCI/ADR-RES ovarian, 76.6%; in the test with T-47D breast, 57.1%; with BT-549 breast it was 48.5%; with MDA-MB-435 melanoma, 25.7%. Further, the growth was 67.9% in the test on SW-620 colon; 30.4% in the test with MCF7 breast; 67.1% in the test with HCT-116 colon; 71.5% in the test with HCC-2998 colon; 69.2% with KM12 colon.

Take `CN1CCN(Cc2ccc(NC(=O)c3cncc(C#Cc4cnc5ccc(NC6CCOCC6)nn45)c3)cc2C(F)(F)F)CC1`: the growth in the test on SR leukemia was -37.8% (active); in the test with RPMI-8226 leukemia it was -34.1% (active); with OVCAR-8 ovarian, -52.4% (active); in the test on OVCAR-5 ovarian it was 0.169% (active); in the test on OVCAR-4 ovarian it was -29.1% (active); in the test on SK-OV-3 ovarian it was -22.9% (active). The growth in the test on IGROV1 ovarian was -21% (active); with HS 578T breast it was -26% (active); with NCI/ADR-RES ovarian, 7.41% (active); in the test on T-47D breast it was -66.2% (active); in the test with BT-549 breast, -94.4% (active); with MDA-MB-435 melanoma, -70.2% (active). The growth in the test on SW-620 colon was -42.1% (active); in the test on MCF7 breast, -60.3% (active); in the test on HCT-116 colon it was -79% (active); in the test with HCC-2998 colon it was -19.8% (active); in the test on KM12 colon, -42.1% (active).

Consider `CS(=O)(=O)c1nccc(-c2c(-c3ccc(F)c(OCCc4ccc(F)cc4)c3)nc3sccn23)n1`, for which the growth in the test with SR leukemia was 0.201% (active); with RPMI-8226 leukemia it was -43.2% (active); in the test on OVCAR-8 ovarian, 69.8%; with OVCAR-5 ovarian, 93.2%; in the test with OVCAR-4 ovarian it was 51.2%; in the test on SK-OV-3 ovarian, 84.5%. Besides, the growth is -64.9% (active) in the test on IGROV1 ovarian; 35.5% with HS 578T breast; 81.3% in the test on NCI/ADR-RES ovarian; -75.5% (active) with T-47D breast; 57.2% with BT-549 breast; 87.2% in the test on MDA-MB-435 melanoma. Also, the growth in the test with SW-620 colon is 67.1%; in the test with MCF7 breast, -61% (active); in the test with HCT-116 colon, 47.6%; with HCC-2998 colon, -91% (active); in the test with KM12 colon, -42.9% (active).

As to `COc1ccc(S(=O)(=O)n2cc(C=O)c3ccccc32)c(OC)c1`, the growth in the test with SR leukemia was 16.4%; in the test on RPMI-8226 leukemia it was 38.7%; in the test with OVCAR-8 ovarian, 76.1%; with OVCAR-5 ovarian it was 96.1%; with OVCAR-4 ovarian, 80.9%; in the test on SK-OV-3 ovarian, 97.4%. The growth with IGROV1 ovarian is 86.6%; with HS 578T breast, 78.3%; in the test on NCI/ADR-RES ovarian it was 51%; with T-47D breast it was 65.6%; with BT-549 breast, 64.2%; in the test on MDA-MB-435 melanoma, 29.6%. The growth was 35.4% in the test with SW-620 colon; 25.5% in the test with MCF7 breast; 15.4% with HCT-116 colon; 110% in the test with HCC-2998 colon; 95.4% with KM12 colon.

With `O=S(=O)(NC1CC2CCC1C2)c1ccc2c(c1)C(=NO)c1cc(S(=O)(=O)NC3CC4CCC3C4)ccc1-2` (stereo unspecified), the growth is -7.47% (active) with SR leukemia; -24.6% (active) in the test with RPMI-8226 leukemia; 67% in the test with OVCAR-8 ovarian; 42.5% in the test with OVCAR-5 ovarian; -52.4% (active) with OVCAR-4 ovarian; 86.4% in the test on SK-OV-3 ovarian. The growth in the test with IGROV1 ovarian was -73.7% (active); with HS 578T breast it was 86%; in the test with NCI/ADR-RES ovarian it was 63.7%; in the test on T-47D breast, -0.508% (active); in the test on BT-549 breast, 31.7%; in the test on MDA-MB-435 melanoma it was 27.1%. Besides, the growth was -63.4% (active) with SW-620 colon; 25.3% with MCF7 breast; 20.3% in the test on HCT-116 colon; 38.9% with HCC-2998 colon; 45.9% in the test with KM12 colon.

Consider `CC1CCc2c(sc3nc(SCC(=O)N/N=C/c4cccc(O)c4O)n(-c4ccccc4)c(=O)c23)C1` (stereo unspecified), for which the growth in the test with SR leukemia is 81%; in the test on RPMI-8226 leukemia, 89.1%; in the test on OVCAR-8 ovarian, 90.6%; in the test with OVCAR-5 ovarian, 93.6%; in the test on OVCAR-4 ovarian it was 84.7%; with SK-OV-3 ovarian, 107%. The growth was 92.9% in the test on IGROV1 ovarian; 95.8% in the test with HS 578T breast; 89.1% in the test with NCI/ADR-RES ovarian; 74.5% with T-47D breast; 127% in the test with BT-549 breast; 88.4% with MDA-MB-435 melanoma. For the same compound, the growth in the test with SW-620 colon was 85.4%; with MCF7 breast, 88.3%; in the test on HCT-116 colon, 85.8%; in the test on HCC-2998 colon, 104%; in the test on KM12 colon, 88.9%.

As to `CNC(=O)c1cc(Oc2ccc3nc(NC(=O)c4cc(C)cc(C)c4)sc3c2)ccn1`, the growth was 30.9% in the test on SR leukemia; 51.9% in the test on RPMI-8226 leukemia; 91.1% in the test on OVCAR-8 ovarian; 104% in the test on OVCAR-5 ovarian; 77% in the test on OVCAR-4 ovarian; 97.4% in the test with SK-OV-3 ovarian. Further, the growth is 88.7% in the test with IGROV1 ovarian; 85.8% with HS 578T breast; 76% in the test with NCI/ADR-RES ovarian; 80.1% in the test with T-47D breast; 11.6% in the test on BT-549 breast; 40.6% with MDA-MB-435 melanoma. Moreover, the growth was 92.7% in the test on SW-620 colon; 82% in the test on MCF7 breast; 32.9% with HCT-116 colon; 103% in the test on HCC-2998 colon; 91.3% in the test on KM12 colon.

Values taken from PubChem BioAssay (NCI).
